iPSC survival up: enhancers of human iPSC single-cell survival. hiPSC single-cell survival, ATPlite luminescence; 100% = ROCK inhibitor wells, 0% = DMSO. survival enhancement, % at 20 µM. 0.044% of 360,000 active. AID 602274; in the data active = survival enhancement above about 18%;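 also: cells exposed to compounds for 16 hours before the ATP read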
Myeloid diff MLP: compounds promoting myeloid differentiation. calls only at 10 µM. ER-HoxA9 myeloid progenitors, lysozyme-GFP differentiation, flow cytometry. AID 624256. 1% of 360,000 active;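 active = normalized GFP-positive differentiation at or above the plate's own cutoff, the solvent-only control mean plus 3 SD; inconclusive = no clear call, values can overlap the other calls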;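 also: cells exposed to compound for four days before flow analysis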
beta cell repl: induces beta-cell replication in MIN6 cells; MIN6 cells proliferation, ATPlite luminescence, 48 h; cells starved in 0.2% serum; 100% = growth in 10% serum; proliferation, % at 10 µM; 0.29% of 330,000 active; AID 2380;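 active = compounds whose signal lies at least 3.5 SD above the mean of all wells on their plate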;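 also: 0% = DMSO-treated cells in low-serum medium and 100% = 10% serum control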
Cardio protect: myocardial damage modulation in H9c2 cells. 0.63% of 360,000 active. protection from H2O2 cell death, % at 20 µM. H9c2 cardiomyocytes, H2O2 injury protection, ATPLite, 2 h;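 active = compounds giving at least 50% protection of heart cells from peroxide-induced death in the single-dose screen, raw or plate-pattern-corrected value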;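 also: 0% = DMSO wells with peroxide and 100% = DMSO wells without peroxide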
ABCB6 inh 2: blocks the human ABCB6 transporter. Q9NP58. fluorescence ratio to DMSO, % at 10 µM. 0.19% of 360,000 active. AID 602162. K562-ABCB6 porphyrin accumulation, flow cytometry, 1 h; stronger effect = lower value;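 active = fluorescence ratio to DMSO below 75%, the collection mean minus 3 SD; inconclusive = too few cells collected in the well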;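 also: signal is porphyrin accumulated inside mitochondria; 100% equals median channel fluorescence of DMSO control wells; lower ratio means ABCB6 inhibition with less porphyrin fluorescence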
Target sequence (Q9NP58 whole entry, looked up): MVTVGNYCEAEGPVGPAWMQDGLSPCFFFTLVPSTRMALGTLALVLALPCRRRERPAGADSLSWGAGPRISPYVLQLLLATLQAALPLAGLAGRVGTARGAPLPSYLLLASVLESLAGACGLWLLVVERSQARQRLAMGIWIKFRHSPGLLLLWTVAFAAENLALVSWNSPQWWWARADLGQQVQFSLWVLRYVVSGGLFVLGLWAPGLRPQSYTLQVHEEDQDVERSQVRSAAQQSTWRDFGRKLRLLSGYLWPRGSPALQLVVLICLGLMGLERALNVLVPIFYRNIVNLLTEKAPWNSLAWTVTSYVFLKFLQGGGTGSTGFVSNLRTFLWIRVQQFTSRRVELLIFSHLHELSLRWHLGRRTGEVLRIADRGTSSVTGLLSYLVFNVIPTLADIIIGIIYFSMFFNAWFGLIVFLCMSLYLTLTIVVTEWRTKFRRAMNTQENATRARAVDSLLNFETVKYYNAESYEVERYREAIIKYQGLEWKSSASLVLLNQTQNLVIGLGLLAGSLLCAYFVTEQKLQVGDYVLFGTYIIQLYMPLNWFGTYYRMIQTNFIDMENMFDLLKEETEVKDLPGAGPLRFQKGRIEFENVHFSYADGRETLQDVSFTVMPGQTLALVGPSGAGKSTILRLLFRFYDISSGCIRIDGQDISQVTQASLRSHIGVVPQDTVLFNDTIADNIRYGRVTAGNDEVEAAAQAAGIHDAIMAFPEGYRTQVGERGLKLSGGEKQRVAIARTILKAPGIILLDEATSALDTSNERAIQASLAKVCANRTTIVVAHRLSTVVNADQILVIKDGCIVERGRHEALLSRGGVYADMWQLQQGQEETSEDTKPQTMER
Myeloid diff CP1: promotes myeloid progenitor differentiation; 2% of 2,300 active; ER-HoxA9 myeloid progenitors, GFP/Mac1 double-positive flow; calls only; shares compounds with Myeloid diff MLP;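 active = share of green or green-and-red cells above 9 and 9% in run 1 or 4 and 3% in run 2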
GFP autofluor: counter-screen for myeloid differentiation promoters: compound fluorescence. 7.4% of 2,300 active. shares compounds with Myeloid diff MLP. ER-HoxA9 myeloid progenitors, no estrogen, GFP autofluorescence flow cytometry; vehicle wells 0%, positive control 100%. fluorescence response, % (test concentration not listed);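 active = over 5% cells positive for green fluorescent reporter, or over 2% positive for both it and APC stain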;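 also: range taken on the double positive population between DMSO and positive control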
The depositor's hits bear a star; i = inactive; u = inconclusive; x = not tested or not shown; + = active, no number. Compounds with a hit are over-represented: about 2.2% of the library has one in this group of screens.

SMILES | iPSC survival up | Myeloid diff MLP | beta cell repl | Cardio protect | ABCB6 inh 2 | Myeloid diff CP1 | GFP autofluor
CC(C)=CCC/C(C)=C/CNC(=O)CC1C[C@H](C(=O)N2CCCCC2)[C@@]2(C)c3[nH]c4ccccc4c3CCN2C1=O (some centres not stated) | 0 | i | -4 | -22 | 99 | x | x
CC(C)N(C(=O)CSc1nc(Cc2ccccc2)nc2ccccc12)C(C)C | 0 | i | -4 | 14 | 97 | x | x
CC(C)Nc1nc2nonc2nc1Nc1ccccc1 | 0 | i | -3 | -17 | 92 | x | x
CCc1ccc(N2C=C(C(=O)OC)C(c3ccc(OC)cc3)C(C#N)=C2N)cc1 (configuration not stated) | x | i | x | x | x | x | x
CCN1C(=O)/C(=C/c2ccc(N3CCCC3)cc2)NC1=S | 0 | + | -5 | -18 | 167 | i | 93*
CC(C)(C)c1ccc(OCc2ccc(C(=O)NN)o2)cc1 | 0 | + | -3 | -1 | 95 | i | 0
CCOC(=O)C1CCN(C(=O)COC(=O)/C=C/c2ccc([N+](=O)[O-])cc2)CC1 | 0 | i | -3 | -11 | 98 | i | 2
Cc1cccc(NC(=S)N/N=C/c2ccc([N+](=O)[O-])s2)c1 | -3 | i | -3 | -10 | 362 | i | 62*
C=C(C)CC(Nc1ccc(OC)cc1)c1ccco1 (configuration not stated) | -1 | i | 4 | 2 | 104 | x | x
Cc1ccc(S(=O)(=O)n2c(CN3CCCC(C)C3)nc3ccccc32)cc1 (configuration not stated) | -2 | i | -4 | -12 | 98 | x | x
Cc1ccc(NC(=O)c2ccc(=O)[nH]c2)cc1S(=O)(=O)N1CCCCC1 | 0 | i | -2 | 3 | 105 | i | 0
Cc1cc(C(=O)CSc2nnc(-c3ccco3)o2)c(C)n1C | 0 | i | 2 | 4 | 97 | x | x
CSc1nnc(N2C(=O)C(O)=C(C(=O)c3ccc(C)o3)C2c2ccc(C)cc2)s1 (configuration not stated) | -1 | + | -3 | -3 | 106 | i | 0
CC(=O)Nc1ccc(-c2ccnc3c2CC(C(=O)Nc2cccc(N(C)C)c2)O3)cc1 (configuration not stated) | -2 | + | x | 15 | 100 | i | 0
Cc1nc2ccc(S(=O)(=O)NCC(=O)N3CCC(C)CC3)cc2s1 | -1 | i | -1 | -11 | 90 | i | 0
Cc1ccc2ncc([N+](=O)[O-])n2c1 | 2 | i | -2 | -1 | 109 | x | x
CC(C)C[C@H](NC(=O)N1CCn2c1nc1ccccc12)C(=O)N[C@@H](C(=O)O)c1ccccc1 | 3 | + | -1 | 2 | 100 | i | 0
CC(C)(C)OC(=O)N(CCc1ccccc1)Cc1ccccc1OCc1cccc(NC(=O)C2CC2)c1 | 0 | + | x | -8 | 89 | i | 0
O=C(O)COc1ccc(C(=O)Cc2ccc3c(c2)OCCCO3)c(O)c1 | 2 | i | 0 | -9 | 102 | i | 0
CCOC(=O)c1cc2c(=O)n3ccccc3nc2n(C(C)C)c1=NC(=O)c1c(-c2c(F)cccc2Cl)noc1C | 0 | + | -5 | 3 | 135 | i | 0
COc1ccccc1CC(=O)NC1CCN(Cc2ccccc2)CC1 | 0 | i | -1 | 6 | 99 | x | x
Nc1c(C(=O)O)sc2nc(-c3ccccc3)cc(-c3ccc(Cl)cc3)c12 | 0 | i | -3 | -6 | 98 | x | x
COc1ccccc1Cc1c(-c2cccc(Cl)c2)nc2ccc(Br)cn12 | 1 | + | x | -3 | 105 | i | 41*
COc1ccc(-c2nn(-c3ccccc3)cc2/C=N/Nc2ccc3ccccc3n2)cc1OC | -1 | i | -6 | 28 | 100 | x | x
O=[N+]([O-])c1ccc(N/N=C\c2ccccc2OCc2ccccc2)cc1 | 3 | + | -1 | -4 | 122 | i | 0
SMILES | iPSC survival up | Myeloid diff MLP | beta cell repl | Cardio protect | ABCB6 inh 2 | Myeloid diff CP1 | GFP autofluor
COc1ccc(N(CC(=O)NC2CCCC2)C(=O)Cn2nnc(-c3ccc(C)cc3)n2)cc1OC | -2 | i | 1 | -3 | 102 | i | 1
CC1(C(=O)NS(=O)(=O)c2ccccc2Cl)CCN1C(=O)CCc1ccc(Cl)cc1Cl (configuration not stated) | -1 | i | x | 4 | 97 | x | x
CCN1CC=C2C(C#N)=C(N)C(C#N)(C#N)C(CCc3ccccc3)C2C1 (configuration not stated) | -2 | i | 1 | 13 | 98 | x | x
COCCNc1nc2c(c(=O)n(Cc3cccc(Br)c3)c(=O)n2C)n1C | 0 | i | 0 | 9 | 97 | x | x
CCCCN1C[C@H](Cc2ccccc2)[C@@H](CC(=O)Nc2ccccc2)C1=O | -2 | i | -2 | 4 | 95 | i | 0
CC(=O)Nc1nc(C(F)(F)F)cs1 | 2 | i | 0 | -6 | 97 | x | x
Cc1ccc(C)c(-n2sc3ccc(F)cc3c2=O)c1 | -4 | i | -7 | -38 | 98 | x | x
Cc1cc2cc(CN(CC3CCCO3)C(=S)Nc3ccccc3)c(=O)[nH]c2cc1C (configuration not stated) | 0 | + | -6 | 8 | 106 | i | 5
Cc1ccc(Nc2nc(CSc3nnc(-c4cccnc4)n3-c3ccccc3F)cs2)cc1 | 1 | i | -3 | -5 | 97 | x | x
Cc1cc(C(=O)CN2C(=O)CCC2=O)c(C)n1Cc1ccccc1 | -2 | + | -5 | -12 | 92 | i | 0
Cc1ccccc1NC(=O)Nc1cc(S(N)(=O)=O)ccc1C | 3 | i | -1 | 2 | 100 | x | x
O=C(NC(=S)Nc1cccc(NC(=S)NC(=O)c2ccccc2)c1)c1ccccc1 | 0 | + | x | -10 | 108 | i | 1
O=C1NC(=O)c2cc(NC(=O)C3CCCO3)ccc21 (configuration not stated) | 9 | i | 1 | 2 | 99 | i | 0
Cc1ccc(C(=O)OCC(=O)c2c[nH]c3ccccc23)cc1NC(=O)c1ccco1 | 0 | i | 0 | -6 | 89 | i | 0
COc1ccc([C@H]2N[C@]3(CCCN(Cc4cccn4C)C3=O)[C@H]3C(=O)N(Cc4ccccc4)C(=O)[C@@H]23)cc1 | 0 | i | x | -4 | 95 | i | 1
COc1cccc(C(=O)Nc2ccc(NC(C)=O)cn2)c1 | -3 | i | -3 | -16 | 104 | i | 0
COCCCNC(=S)NC1CC2CCCC(C1)N2Cc1ccco1 (configuration not stated) | -2 | i | -2 | -2 | 99 | i | 0
CCCCN1C(=O)C(CC(=O)NCCc2ccccn2)CC(C(=O)N(C)C)=C1C (configuration not stated) | 6 | i | x | -3 | 108 | i | 18*

Screening results (PubChem)
